# Reference: PubChem BioAssay (NCI)
# The panel holds about 83,000 compounds, 20% with a hit somewhere; the sample as a whole holds those more often.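 Negative percent growth values reflect cell death: -40 means 40% of the cells present at the start died, and -100 means all died.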 Unmarked numbers belong to inactive results. Calls of active or inactive are those of the source. Rule for the calls: active = growth percent below 10; inactive = the rest.
# Key:
# Experiment in all cases: NCI-60 one-dose screen, 48 h (100 = growth as untreated, 0 = no growth, -100 = all killed)
# Conditions in all cases: 10 µM unless noted
# HCT-15 colon = tested on: HCT-15 colon
# HT29 colon = tested on: HT29 colon
# SNB-75 CNS = tested on: SNB-75 CNS
# SNB-19 CNS = tested on: SNB-19 CNS
# U251 CNS = tested on: U251 CNS
# PC-3 prostate = tested on: PC-3 prostate
# SK-MEL-5 melanoma = tested on: SK-MEL-5 melanoma
# UACC-62 melanoma = tested on: UACC-62 melanoma
# LOX IMVI melanoma = tested on: LOX IMVI melanoma
# SK-MEL-28 melanoma = tested on: SK-MEL-28 melanoma
SMILES,growth (HCT-15 colon),growth (HT29 colon),growth (SNB-75 CNS),growth (SNB-19 CNS),growth (U251 CNS),growth (PC-3 prostate),growth (SK-MEL-5 melanoma),growth (UACC-62 melanoma),growth (LOX IMVI melanoma),growth (SK-MEL-28 melanoma)
COc1cccc(NC(=O)Nc2ccc(Nc3ncnc4sc5c(c34)CCN(C(=O)CCl)C5)cc2)c1,118%,90.2%,86.4%,102%,95.5%,90.7%,106%,94.8%,94.1%,117%
O=C(CNc1nnc(-c2ccc(Cl)cc2)o1)Nc1ccc(-c2nc3ccccc3s2)cc1,89.6%,95.7%,85.8%,90.6%,81.6%,88.6%,92.1%,86.1%,-43.1% (active),117%
O=C(Nc1cccc([N+](=O)[O-])c1)c1ccc(Cl)c(Cl)c1,93.2%,78.3%,-2.87% (active),53.5%,62.4%,60.7%,89.4%,74.4%,63.6%,53.5%
O=C1C=CC2(NN=C(c3ccccc3)N2c2cccc(Cl)c2)c2cccc(O)c21 (stereo unspecified),23.8%,79.3%,57.5%,43.9%,24.1%,32.7%,-54.6% (active),3.48% (active),3.66% (active),35.8%
O=C(NCCO)Nc1ccc(-c2nc(N3CCOCC3)c3cccn3n2)cc1,11.5%,14.4%,-31.9% (active),18.3%,18.3%,9.72% (active),-27.6% (active),-37.7% (active),4.86% (active),-7.13% (active)
COc1cnc2c(c1)C(=O)c1c-2n(CCCN2CCOCC2)c(=O)c2cc(Cl)ccc12,43.9%,8.04% (active),45.9%,28.6%,8.25% (active),32%,-9.63% (active),4.37% (active),-36.6% (active),66.4%
CCOC(=O)Sc1ncnc2nc[nH]c12,82.5%,59.6%,62%,91.1%,91.7%,88%,74.1%,16%,7.98% (active),100%
O=C1/C(=C\c2cccc(OCCCCCOc3ccc(Cl)cc3)c2)N=C2SCCCN12,57.7%,67.4%,71.3%,75%,74.1%,28.8%,-6.82% (active),56.6%,67.1%,58.7%
CN(C)C[C@@H]1CCn2cc(c3ccccc32)C2=C(C(=O)NC2=O)c2cn(c3ccccc23)CCO1,-31.7% (active),0.848% (active),-76.1% (active),15.3%,-70.8% (active),0.163% (active),22.5%,43%,-70.1% (active),-92.6% (active)
COc1cc2ncnc3c2cc1OCCCCCN(C)Cc1ccc(Br)cc1N3,19.5%,28.9%,74.5%,88.4%,68.6%,39%,72.7%,43.8%,32.8%,74.8%
COC(=O)[C@H](Cc1ccccc1)NC(=O)[C@@H](OC)[C@@H]1Cc2cc3cc(OC4CC(OC5CC(O)C(O)C(C)O5)C(O)C(C)O4)c(C)c(O)c3c(O)c2C(=O)[C@H]1OC1CC(OC2CC(OC3CC(C)(O)C(O)C(C)O3)C(O)C(C)O2)C(O)C(C)O1 (stereo partly specified),5.61% (active),4.24% (active),-86.8% (active),4.82% (active),2.62% (active),-9.57% (active),-78% (active),-56.6% (active),-18.2% (active),-27% (active)
COc1ccc(C2OC(c3cc(-c4cc5ccccc5o4)nn3-c3ccccc3)=NN2C(C)=O)cc1 (stereo unspecified),97.2%,93.3%,87.5%,91.3%,96.2%,88.9%,8.69% (active),86.9%,–,109%
C=CC(=O)Nc1cccc(Oc2nc(Nc3ccc(N4CCN(C)CC4)cc3)nc3ccsc23)c1,-21.9% (active),-60% (active),-81.1% (active),12.8%,-84.7% (active),-44.5% (active),-97.2% (active),-78.2% (active),–,-91.6% (active)
CC(CCCC(=O)O)c1ccoc1 (stereo unspecified),102%,95.5%,92.6%,111%,109%,98.4%,106%,107%,–,109%
C[C@@]1(C(=O)Nc2ccc(F)nc2)CCCN1c1nc(Nc2cc(C3CC3)[nH]n2)c2cccn2n1,26.5%,-31.8% (active),-53.2% (active),55.2%,32.3%,30.8%,48.1%,17.5%,–,43.6%
Cc1cc(C2(c3ccc(O)c(C)c3)OS(=O)(=O)c3ccccc32)ccc1O,117%,115%,91.6%,105%,107%,90.8%,103%,107%,–,113%
O=C(Nc1ccc(C(=O)Nc2ccc(C3=NCCCN3)cc2)cc1)Nc1ccc(C2=NCCCN2)cc1,100%,92.8%,91%,95.6%,84.6%,90%,54.7%,82.7%,–,105%
O=C(Nc1ccc(Nc2ncnc3sc4c(c23)CCOC4)cc1)Nc1ccc(Cl)c(C(F)(F)F)c1,98.9%,81.1%,69.1%,110%,99.9%,60.8%,98.1%,93.4%,–,95.1%
CCN1CCN(c2cc(C)nc(N(CCCNc3ccnc4cc(Cl)ccc34)Cc3ccc4c(c3)OCO4)n2)CC1,1.33% (active),-12.2% (active),-15% (active),16.3%,-45.4% (active),15.8%,-95.7% (active),-47.8% (active),–,-73.6% (active)
Cc1nn(-c2nc3ccccc3[nH]2)c2c1C(c1ccc(OCc3ccc(F)cc3)cc1)CC(=O)N2 (stereo unspecified),41.5%,70.1%,48.3%,64.9%,41.6%,43.8%,68.3%,61.3%,28%,63%
CCNC(=O)Nc1nc2ccc(Oc3ccnc(C(=O)NC)c3)cc2s1,52.7%,29.8%,77.1%,81%,58%,76.1%,66.8%,60%,–,80.3%
COc1cc(Nc2c(C#N)cnc3cc(OCCCN4CCN(C)CC4)c(OC)cc23)c(Cl)cc1Cl,57.5%,10.3%,87.6%,70.4%,65%,84.7%,62.5%,9.83% (active),–,19.3%
O=c1nc2c(-c3nc4ccccc4s3)n[nH]n2c2sc3c(c12)CCCC3,64%,111%,104%,101%,86.5%,79.6%,101%,92.7%,–,114%
Cn1ccnc1C(=O)/C=C/c1ccc(CC(=O)Nc2ccc(S(F)(F)(F)(F)F)cc2)cc1,1.2% (active),-36% (active),3.35% (active),-39.9% (active),-93.3% (active),-32.7% (active),33.2%,-2.41% (active),–,38.2%
CN1CCN(c2nc(C3=C(c4c[nH]c5ccccc45)C(=O)NC3=O)c3ccccc3n2)CC1,85.3%,11.6%,79.4%,87.5%,69.4%,108%,45.6%,6.81% (active),80.4%,3.91% (active)
O=C1OCC2=C1C(c1cccc(F)c1)c1cc3c(cc1N2CCO)OCCO3 (stereo unspecified),9.75% (active),4.94% (active),27.3%,18.6%,17.8%,24.8%,8.33% (active),33%,–,44.8%
Nc1cc2c(cc1Br)-c1c(C(=O)O)cccc1C2O (stereo unspecified),108%,106%,90.2%,99.5%,97.4%,82.2%,99.9%,90.9%,–,102%
